Assay outcomes: PubChem, ICCB-Longwood Screening Facility, Harvard Medical School
The full list was thinned out, with hits kept by preference.
Bm FixLJ act: activators of Burkholderia fixLJ two-component system, primary screen, B. multivorans, GFP reporter; B. multivorans fixK-promoter GFP reporter, 18 h; hits give high values; z-score (concentration not given with the values); 29,000 tested, 0.3% active;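 active = replicate mean overnight rise in green fluorescent reporter signal, 3 or more SD over negative controls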
The depositor's hits bear a star.

SMILES	Bm FixLJ act
CNC(=O)c1ccc(OC2CCN(C3CCCC3)CC2)c(OC)c1	-0.83
COCCC(=O)N1CCC2(CC1)OCCc1c2[nH]c2ccccc12	0.9
C#CCOc1ccc(C2C(C(=O)OC)=C(C)NC3=C2C(=O)c2ccccc23)cc1OCC (stereo not drawn)	3.72*
CCOc1cc(C2C(C(=O)OC)=C(C)NC3=C2C(=O)c2ccccc23)cc(Br)c1OCC (stereo not drawn)	0.6
COc1ccccc1NC(=O)CSc1oc(-c2ccco2)nc1S(=O)(=O)c1ccc(C)cc1	-1.53
COc1ccc(C(=O)Nc2nnc(SC(C)C)s2)c(OC)n1	-0.05
CNc1ncc(C(=O)N2CC(O)C(Cc3ccnc4ccccc34)C2)cn1 (stereo not drawn)	-1.54
C=CCc1cc(CNCCN2CCCC(C(N)=O)C2)ccc1OCC (stereo not drawn)	-1.13
COc1ccc(CNC(=O)Cn2ncc3c4ccccc4n(Cc4cccc(Cl)c4)c3c2=O)cc1	24.3*
Cc1ccc(Cn2c3ccccc3c3cnn(CC(=O)Nc4cc(Cl)ccc4C)c(=O)c32)cc1	-1.13
Cc1ccc(Nc2c(-c3c[nH]c4ccccc34)nc3ccccn23)cc1	4.58*
Cc1cccc(C(=O)N2CCCC3(CCC(=O)N(CC4CC4)C3)C2)c1O (stereo not drawn)	-0.27
Cc1ccc(Nc2c(-c3ccc(Br)o3)nc3ccccn23)cc1	-1.01
Cc1cc(C)cc(NC(=O)CSc2oc(-c3ccco3)nc2S(=O)(=O)c2ccccc2)c1	-1.47
Cc1ccccc1NC(=O)c1sc2nc3c(cc2c1N)CN(Cc1ccccc1)CC3	0.8
O=C(c1ccc2ccccc2n1)N1CC2CCC(C1)N(CC1CC1)C2=O (stereo not drawn)	0.22
COc1ccccc1NC(=O)CSc1oc(-c2cccs2)nc1S(=O)(=O)c1ccc(Br)cc1	-1.57
CC(=O)c1cccc(NC(=O)Cn2cnc3c2c(=O)n(C)c(=O)n3C)c1	-2.51
COc1cccc(SCC(=O)NC(Cn2ccnc2)C(C)(C)C)c1 (stereo not drawn)	-1.77
COc1ccc(NC(=O)CSc2oc(-c3ccco3)nc2S(=O)(=O)c2ccccc2)c(OC)c1	6.81*
O=C(NCc1nncn1CCc1ccccc1)c1ccncc1Cl	-1.22
O=C(Cn1ncc2c3ccccc3n(Cc3ccc(Cl)cc3)c2c1=O)NCCCc1ccccc1	1.31
CC(C)(C)c1ccc(C2Sc3ccccc3NC3=C2C(=O)c2ccccc23)cc1 (stereo not drawn)	3.48*
Cc1nonc1N1CCN(C(=O)C2(c3ccc(Cl)cc3)CCC2)CC1	0.77
COc1ccc(-c2cc(C(F)(F)F)n3ncc(-c4ccccc4)c3n2)cc1	3.29*
SMILES	Bm FixLJ act
CCC(NC(=O)c1oc(COc2ccccc2)cc1C)c1nc(C)no1 (stereo not drawn)	-0.13
Cc1c2cnn(CC(=O)NCc3ccccc3)c(=O)c2c(C)n1Cc1cccc(Cl)c1	0.25
c1ccc(-c2cc(NCC3CCOCC3)n3nccc3n2)cc1	-1.04
CN1CC(=O)N2CCN(Cc3nn(C)c4cccc(Cl)c34)CC2C1=O (stereo not drawn)	-0.26
CCCCN(CC)CCCNC(=O)Cn1ncc2c3ccccc3n(Cc3ccc(F)cc3)c2c1=O	-3.43
CC(=O)N1CCc2c(nc(-c3ccccn3)nc2NC2CCCC2)C1	0.49
CCOC(=O)C1=C(C)NC(C)=C(C(=O)OC)C1c1cccc([N+](=O)[O-])c1 (stereo not drawn)	-1.37
Cc1csc2nc(COc3cccc(NC(=O)c4ccccc4F)c3)cc(=O)n12	3.03*
O=C(Cn1ncc2c3ccccc3n(Cc3ccccc3)c2c1=O)NCc1ccccc1	-2.92
COc1ccccc1CN(C(=O)NCCCn1ccnc1)C1CCCC1	-1.45
O=C(Cn1ncc2c3ccccc3n(Cc3ccccc3)c2c1=O)N1CCCCCC1	-2.58
Cc1cn2c(=O)cc(COc3ccc(NC(=O)c4ccccc4C)cc3)nc2s1	3.44*
O=C1C(O)=C(O)C(=O)C(O)=C1O	7.43*
Cn1c(CN2CCCCC2)nnc1C1CCN(C(=O)CCO)CC1	0.3
CC(CCc1ccccc1)NC(=O)Cn1ncc2c3ccccc3n(Cc3cccc(Cl)c3)c2c1=O (stereo not drawn)	25.8*
Cc1ccc(-n2c(=O)c3c(C)c(C)sc3n(CC(=O)c3ccc(Cl)cc3)c2=O)cc1C	-1.28
O=C(NCCSc1ncn[nH]1)c1ccc(CSc2ccccn2)cc1	-0.22
Cc1ccn2cc(-c3ccc(NC(=O)c4nn(C)cc4Cl)cc3)nc2c1	-1.53
Cc1nnc(CCNC(=O)c2ccc3cccc(F)c3n2)s1	-3.88
Cc1cc(C)c(NC(=O)Cn2c(=O)n(Cc3ccc(C(=O)NCc4ccco4)cc3)c(=O)c3sccc32)c(C)c1	4.53*
Cc1c(CN(C)C(=O)c2nnc(CN(C)C)o2)[nH]c2ccccc12	-1.12
CN1CCC2(CC1)OCCc1cc(C(=O)N3CCCC(O)C3)sc12 (stereo not drawn)	0.36
CN(C(=O)CCC(=O)N1CC(O)C(Cc2cnccn2)C1)C1CCCCC1 (stereo not drawn)	-0.53
Cc1ccc(NC(CNS(=O)(=O)c2ccc(Cl)cc2)c2ccccc2)cc1 (stereo not drawn)	-0.49
Cc1nc(CC(=O)NCCCc2nc3ccc(Cl)cc3[nH]2)cs1	0.18
SMILES	Bm FixLJ act
CC(C)N(Cc1ccccc1)C(=O)Cn1ncc2c3ccccc3n(Cc3ccccc3)c2c1=O	0.03
O=C(CN1CCOCC1)N1CCCC(c2nccn2Cc2ccncc2)C1 (stereo not drawn)	-0.37
CCOc1ccc(-n2c(=O)c3c(C)c(C)sc3n(CC(=O)N(CC)Cc3ccccc3)c2=O)cc1	-1.91
CN1C(C(=O)c2ccccc2)=C(NC(=O)c2ccc(F)cc2)c2ccccc2S1(=O)=O	7.46*
Cc1cnc(C)c(-c2cc(O)c3c(c2)CN(Cc2cnc[nH]2)CCO3)n1	-0.17
CC(C)OCCCNC(=O)C1CCCCC1C(=O)NC(C)(C)C (stereo not drawn)	0.57
COc1ccc2c(C(=O)NCC3(C)COC3)cc(C)nc2c1	-3.48
CCCSc1ncc(-c2nccn2CCn2cccn2)cn1	-0.15
Cc1ccc(-c2nc(CN3CCCC3c3n[nH]c(C)n3)no2)cc1 (stereo not drawn)	-1.94
Cc1ccccc1C(=O)Nc1cccc(OCc2cc(=O)n3c(C)csc3n2)c1	-0.23
CCSc1ncc(-c2nccn2C(C)c2ccco2)cn1 (stereo not drawn)	0.05
Cn1nc(CNC(=O)C2CCCCn3nnnc32)c2c(Cl)cccc21 (stereo not drawn)	3.32*
COc1ccc(-c2cc3nc(-c4ccccc4)cc(C(F)(F)F)n3n2)cc1	0.13
COCCc1noc(CNC(=O)c2ccc(-c3cnc(N)c(C)c3)cc2)n1	-0.29
O=C(Cn1ncc2c3ccccc3n(Cc3cccc(Cl)c3)c2c1=O)N1CCCCCC1	8.65*
CCCCN(C)CCCNC(=O)Cn1ncc2c3ccccc3n(Cc3cccc(Cl)c3)c2c1=O	6.4*
CCCOc1c(CN2CCC3C(C2)CN3Cc2ccn[nH]2)cc(Cl)cc1OC (stereo not drawn)	-0.94
CNC(=O)CCN1CCOc2c(O)cc(-c3cccc(Cl)c3)cc2C1	-0.62
Cc1ccccc1Cn1c2ccccc2c2cnn(CC(=O)NCc3cccc(Cl)c3)c(=O)c21	-1.53
O=C(NC1COCC1Cc1ccnc2ccccc12)C1CC=CC1 (stereo not drawn)	0.21
